# PubChem BioAssay (NCI)
# This is part of a sample that, as a whole, favours compounds with a hit. Of some 79,000 tested, about 15% had one in any assay. Active and inactive are the calls of the source. No stated cut-off is given here; in the data, active means growth inhibition above about 70%; inactive means the rest.
# Experiment: NCI Yeast Anticancer Drug Screen. Data for the cln2 rad14 strain (AID 165);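 further: 0% = growth equal to vehicle treated cultures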
# Details: S. cerevisiae cln2 rad14 strain, at 50.0 µM, stronger effect = higher value
# Method: Growth inhibition of yeast strains with defined genetic alterations is measured as a screen for potential anti-cancer activity. Selected strains with alterations in DNA damage repair or cell cycle control were exposed to compounds and growth inhibition was measured relative to vehicle treated controls. The strain used in this assay is cln2 rad14
row,SMILES,growth inhibition
1,Nc1ccccc1SC(CC(=O)c1ccccc1)c1c(Cl)cccc1Cl (stereo not given),1.75% (inactive)
2,O=C1c2ccccc2C(=O)N1OCc1ccccc1,3.05% (inactive)
3,O=C(NC1CCCCC1)OCc1c(COC(=O)NC2CCCCC2)c(-c2ccc(Cl)c(Cl)c2)n2c1CCC2,43.3% (inactive)
4,CC1=CC(C)(C)NC(=S)N1c1ccc(S(=O)(=O)O)c2cccc(S(=O)(=O)O)c12,-30.9% (inactive)
5,[O-][N+](=Nc1cccc(Cl)c1)c1cccc(Cl)c1,16.1% (inactive)
6,C=CCCCCCCCCCOC(C)=O,-9.5% (inactive)
7,COc1ccc(C)cc1OC,0.6% (inactive)
8,CCC(=O)Oc1ccc(OC)cc1,29.4% (inactive)
9,O=P(O)(O)OCC(O)CO (stereo not given),25.3% (inactive)
10,C/C(=N/NC(N)=O)c1ccco1,-2% (inactive)
11,O=S(=O)(O)CC(O)CN1CCN(CCO)CC1 (stereo not given),5.45% (inactive)
12,COC(=O)c1ccccc1N(C)C,2.4% (inactive)
13,CCCC(C)OCC(=O)O (stereo not given),4.35% (inactive)
14,CSC(=N\N=C\c1ccc(N(C)C)cc1)/N=C/N(C)C,7.65% (inactive)
15,Sc1ccc(Nc2c3ccccc3nc3ccccc23)cc1,7.3% (inactive)
16,CCn1c(=O)n(C)c2c(=O)n(C)c(=O)n(C)c21,1% (inactive)
17,O=C(Nc1ccccc1C(=O)NCC1CC1)c1cccs1,5.35% (inactive)
18,c1ccc(Cc2ccccc2)cc1,1.5% (inactive)
19,CC(C)OC(C(=O)O)c1ccccc1 (stereo not given),11.8% (inactive)
20,CCCC(=O)c1cc(C)ccc1OC,-22.6% (inactive)

row,SMILES,growth inhibition
1,CCOc1ccc(/C=N/N=C(N)N)cc1OCC,-53.4% (inactive)
2,c1ccc(CN2COc3c(ccc4c3OCN(Cc3ccccc3)C4)C2)cc1,-22.7% (inactive)
3,Cc1cc(N)ccc1-c1ccc(N)cc1C,-39% (inactive)
4,CCC(O)CC(CC)CO (stereo not given),-32.7% (inactive)
5,C/C(=N\NC(=O)c1ccccc1N)c1ccccc1O,4.5% (inactive)
6,CN(C)c1ccc2oc(=O)c3ccccc3c2c1,-2% (inactive)
7,O=c1cc2oc3cc(O)c(O)cc3c(-c3ccccc3O)c-2cc1O,32.3% (inactive)
8,CC1CCC2C(C)(C)C3CC12CC1OC13C (stereo not given),4.95% (inactive)
9,CCCCCCCCCCCCCCCCC1CC(=O)OC1=O (stereo not given),4.3% (inactive)
10,CC1=CC(=O)c2ccccc2C1=O,13.2% (inactive)
11,CCOC(=O)c1ccc(NC(=S)P(=O)(c2ccccc2)c2ccccc2)cc1,30.7% (inactive)
12,CN(C)CCN(C)CC(C)(C)C(=O)/C=C/c1ccc(Cl)cc1,-2.65% (inactive)
13,CCCCC/C=N/Nc1nc(C)cc(=O)[nH]1,15.7% (inactive)
14,Cc1cccc([N+](=O)[O-])c1Cl,10.6% (inactive)
15,CCS(=O)(=O)c1cc(=O)[nH]c(=O)[nH]1,32.5% (inactive)
16,COC(=O)c1cc(-c2ccc(Cl)c(Cl)c2)[nH]c(=O)c1C#N,21.7% (inactive)
17,O=C1C=CC2=C3c4cc(O)c(O)cc4CC3(O)COC2=C1O (stereo not given),-6.7% (inactive)
18,O=[N+]([O-])c1ccc(-c2noc(-c3cccs3)n2)cc1,15% (inactive)
19,NC(=S)N/N=C/c1ccc(N)cc1,-1.35% (inactive)
20,Cc1ccc(/C(C#N)=C/c2ccc3c(c2)OCO3)cc1,-14.3% (inactive)
